This is part of a sample that, as a whole, favours compounds with a hit. Of some 83,000 tested, about 20% had one in any assay.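 Compound tested at a single concentration for 48 hours in 96-well plates; a percent growth value below 10 was scored as active.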 Values without a mark were called inactive. Active and inactive are the calls of the source.
Columns and labels:
Assay in all cases: NCI-60 one-dose screen, 48 h (100 = growth as untreated, 0 = no growth, -100 = all killed)
Conditions in all cases: 10 µM unless noted
EKVX NSCLC = tested on: EKVX NSCLC
SN12C renal = tested on: SN12C renal
UO-31 renal = tested on: UO-31 renal
TK-10 renal = tested on: TK-10 renal
ACHN renal = tested on: ACHN renal
CAKI-1 renal = tested on: CAKI-1 renal
A498 renal = tested on: A498 renal
CCRF-CEM leukemia = tested on: CCRF-CEM leukemia
SR leukemia = tested on: SR leukemia
RPMI-8226 leukemia = tested on: RPMI-8226 leukemia
OVCAR-8 ovarian = tested on: OVCAR-8 ovarian
OVCAR-5 ovarian = tested on: OVCAR-5 ovarian
OVCAR-4 ovarian = tested on: OVCAR-4 ovarian
SK-OV-3 ovarian = tested on: SK-OV-3 ovarian
IGROV1 ovarian = tested on: IGROV1 ovarian
OVCAR-3 ovarian = tested on: OVCAR-3 ovarian
HS 578T breast = tested on: HS 578T breast
NCI/ADR-RES ovarian = tested on: NCI/ADR-RES ovarian
MOLT-4 leukemia = tested on: MOLT-4 leukemia

Row | SMILES | growth (EKVX NSCLC) | growth (SN12C renal) [%] | growth (UO-31 renal) | growth (TK-10 renal) [%] | growth (ACHN renal) | growth (CAKI-1 renal) [%] | growth (A498 renal) | growth (CCRF-CEM leukemia) | growth (SR leukemia) | growth (RPMI-8226 leukemia) [%] | growth (OVCAR-8 ovarian) | growth (OVCAR-5 ovarian) | growth (OVCAR-4 ovarian) | growth (SK-OV-3 ovarian) | growth (IGROV1 ovarian) [%] | growth (OVCAR-3 ovarian) | growth (HS 578T breast) [%] | growth (NCI/ADR-RES ovarian) | growth (MOLT-4 leukemia)
1 | O=C(Nc1ccccn1)[C@H](O)[C@@H](O)C(=O)N1CCOCC1 | 109% | 97.3 | 104% | 96.2 | 112% | 105 | 108% | 98.6% | 120% | 106 | 96.7% | 118% | 123% | 105% | 105 | 107% | 104 | 104% | –
2 | COC(=O)CCCNC(=O)C(=O)c1c(O)c(O)c(C(C)C)c2cc(C)c(-c3c(C)cc4c(C(C)C)c(O)c(O)c(C(=O)C(=O)NCCCC(=O)OC)c4c3O)c(O)c12 | 2.47% (active) | 16.6 | -5.61% (active) | – | 3.45% (active) | 32.7 | -7.28% (active) | 16.1% | -1.66% (active) | 17.1 | -15.1% (active) | 4.86% (active) | -3.33% (active) | -4.94% (active) | 18.2 | 4.88% (active) | 12.2 | 9.74% (active) | 8.94% (active)
3 | O=C(O)CC1Sc2ccccc2NC1=O (stereo not given) | 113% | 102 | 86.3% | 149 | 95.5% | 72.8 | 124% | 107% | 61.1% | 96 | – | 83.9% | 128% | 106% | 93.6 | 110% | 133 | 88.2% | 92.5%
4 | CCNCCNc1cc(-c2ccc(F)cc2)c(C#N)c2nc3ccccc3n12 | 78.4% | 70.9 | 39.9% | 87.5 | – | 71.2 | -9.7% (active) | 27.1% | -23% (active) | 36.4 | 42.2% | 89.9% | 31% | 94.5% | 60.4 | 0.676% (active) | 64.2 | 55.4% | 61.4%
5 | Clc1ccc(-c2nnc(Cn3ccnc3)o2)cc1 | 104% | 90.1 | 87% | 128 | – | 82.3 | 96.1% | 107% | 94.3% | 112 | – | 96.2% | 102% | 107% | 108 | 116% | 95.1 | 106% | 96.5%
6 | CCNCCNc1cc(-c2ccc(C(=O)OC)cc2)c(C#N)c2nc3ccccc3n12 | 84.8% | 67.4 | -11.3% (active) | – | 36.4% | 58.2 | 81.9% | -3.88% (active) | -7.47% (active) | 20.8 | 31.5% | 102% | -19.2% (active) | 81.7% | 53.5 | -57% (active) | 59.3 | 57% | 28.3%
7 | COC(=O)CNC(=O)C(=O)c1c(O)c(O)c(C(C)C)c2cc(C)c(-c3c(C)cc4c(C(C)C)c(O)c(O)c(C(=O)C(=O)NCC(=O)OC)c4c3O)c(O)c12 | 5.91% (active) | 32.9 | 1.7% (active) | 22.6 | – | 51.4 | 27.6% | 24.4% | 15% | 20.4 | 13% | 30.4% | -5.2% (active) | 6.72% (active) | 21.1 | 18% | 20.2 | 20.9% | 15.7%
8 | CC(C)(C)OC(=O)N1Cc2cc3ccccc3nc2C1CO (stereo not given) | 92.9% | 98.9 | 87% | 106 | 111% | 53.2 | 97.1% | – | 137% | – | 92.2% | 110% | 96% | 119% | 92.7 | 101% | 102 | 106% | 128%
9 | O=c1ccn(C2OC(F)(CO)C(O)C2F)c(=O)[nH]1 (stereo not given) | 91.2% | 102 | 97.1% | 90.3 | 98.9% | 94.3 | 68.5% | 103% | 101% | 106 | 98.3% | 103% | 105% | – | 112 | 107% | 94.1 | 101% | 99.8%

From PubChem BioAssay (NCI)
